Experimental data: PubChem BioAssay (NCATS)
A number with no mark means an inactive call. Records with an inconclusive call do not appear. A call without a number means that no potency is given here. Calls of active or inactive are those of the source. Unless noted, the call rests on the fitted dose curve; in most records, active means well fitted curve in the direction sought with a large enough effect; inconclusive means small, poorly fitted or top-dose-only effect, or another doubt; inactive means no such curve, though single readings can be large; an effect the other way counts as inactive or inconclusive.

Columns and labels:
C33A = experiment: Primary qHTS to identify gynecologic anti-cancer compounds using libraries of approved drugs and bioactive compounds (AID 1345084); settings: Gynecologic cancer cell panel viability, ATPlite luminescence, 48 h; series mostly up to 57.5 µM; further: nearly all actives have a fitted effect of over 55% in size
Outline: (§1)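 ATP-based viability (ATPlite), 1,000 cells/well, 16 h pre-incubation, 48 h compound at 37 C, 5% CO2, 15 min RT before read.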

CAOV3 = experiment: as above; settings: Gynecologic cancer cell panel viability, ATPlite luminescence, 48 h; series mostly up to 57.5 µM
Outline: as §1

CASKI = experiment: as above; settings: Gynecologic cancer cell panel viability, ATPlite luminescence, 48 h; series mostly up to 57.5 µM
Outline: as §1

Es-2 = experiment: as above; settings: Gynecologic cancer cell panel viability, ATPlite luminescence, 48 h; series mostly up to 57.5 µM
Outline: as §1

HeLa = experiment: as above; settings: Gynecologic cancer cell panel viability, ATPlite luminescence, 48 h; series mostly up to 57.5 µM
Outline: as §1

Hek293T = experiment: as above; settings: Gynecologic cancer cell panel viability, ATPlite luminescence, 48 h, control line for the selectivity index; series mostly up to 57.5 µM
Outline: as §1

JEG-3 = experiment: as above; settings: Gynecologic cancer cell panel viability, ATPlite luminescence, 48 h; series mostly up to 57.5 µM
Outline: as §1

OV90 = experiment: as above; settings: Gynecologic cancer cell panel viability, ATPlite luminescence, 48 h; series mostly up to 57.5 µM
Outline: as §1

PA-1 = experiment: as above; settings: Gynecologic cancer cell panel viability, ATPlite luminescence, 48 h; series mostly up to 57.5 µM
Outline: as §1

SKOV3 = experiment: as above; settings: Gynecologic cancer cell panel viability, ATPlite luminescence, 48 h; series mostly up to 57.5 µM
Outline: as §1

Tov-21-G = experiment: as above; settings: Gynecologic cancer cell panel viability, ATPlite luminescence, 48 h; series mostly up to 57.5 µM
Outline: as §1

Tov112D = experiment: as above; settings: Gynecologic cancer cell panel viability, ATPlite luminescence, 48 h; series mostly up to 57.5 µM
Outline: as §1

[1] = Drug repurposing screens with cells derived from glioblastoma tumor samples (AID 1345199); settings: GBM patient neurospheres viability, ATP luminescence, 48 h; further: nearly all actives have a fitted effect of over 40% in size; further: potency means the concentration at half of the fitted maximal effect
Outline: (§2)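 Four patient lines of CD133+ GBM neurospheres were screened at several concentrations; hits were retested in those lines plus three slower-growing GBM lines, using 48-hour treatment and ATP-based viability.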

astro = experiment: as above; settings: viability, ATP luminescence, 48 h; series mostly up to 45.9 µM
Outline: as §2

[2] = target: Nuclear receptor subfamily 1 group I member 2 (Rattus norvegicus) (UniProt Q9R1A7); experiment: qHTS assay for small molecule activators of the rat pregnane X receptor (rPXR) signaling pathway (AID 651751; call rule not given here); settings: rPXR reporter cells, luciferase (One-Glo), 24 h
[3] = qHTS assay for small molecule activators of the human pregnane X receptor (PXR) signaling pathway (AID 720659; call rule not given here)
[4] = at 45.9 µM (top of the series), tumour line B
[5] = at 45.9 µM (top of the series), tumour line D
[6] = at 46.1 µM (top of the series), tumour line C
[7] = at 46 µM (top of the series), tumour line A

Sequence of Nuclear receptor subfamily 1 group I member 2 (Rattus norvegicus) (Q9R1A7 whole entry, looked up): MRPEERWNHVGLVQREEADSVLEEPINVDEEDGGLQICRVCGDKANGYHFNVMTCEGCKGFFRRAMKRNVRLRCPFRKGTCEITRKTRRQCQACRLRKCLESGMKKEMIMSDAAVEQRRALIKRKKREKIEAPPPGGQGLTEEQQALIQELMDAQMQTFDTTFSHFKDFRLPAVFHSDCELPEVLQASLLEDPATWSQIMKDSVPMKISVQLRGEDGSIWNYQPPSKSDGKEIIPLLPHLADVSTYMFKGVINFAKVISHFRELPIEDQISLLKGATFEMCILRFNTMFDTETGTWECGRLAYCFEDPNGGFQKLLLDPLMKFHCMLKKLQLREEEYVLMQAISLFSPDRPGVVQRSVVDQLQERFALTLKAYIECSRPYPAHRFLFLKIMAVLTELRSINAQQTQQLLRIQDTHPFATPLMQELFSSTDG

Row | Compound | outcome (C33A) | outcome (CAOV3) | outcome (CASKI) | outcome (Es-2) | outcome (HeLa) | outcome (Hek293T) | outcome (JEG-3) | Potency (OV90) | outcome (PA-1) | outcome (SKOV3) | outcome (Tov-21-G) | outcome (Tov112D) | activity, negative = cell killing [1, 4] | activity, negative = cell killing [1, 5] | activity, negative = cell killing [1, 6] | outcome (astro) | Potency ([1]; tumour line A) | activity, negative = cell killing [1, 7] | max response [2] | outcome [3]
1 | NNc1nnc(NN)c2ccccc12 | inactive | inactive | inactive | inactive | inactive | inactive | inactive | inactive | inactive | inactive | inactive | inactive | -9.47% | -12.6% | -17.6% | inactive |  |  |  | 
2 | Cc1cc(-n2nc3ccc(Cl)cc3n2)c(O)c(C(C)(C)C)c1 | inactive | inactive | inactive | inactive | inactive | inactive | inactive | inactive | inactive | inactive | inactive | inactive | -1.32% | -14.3% |  | inactive | 7.94 µM (active) |  |  | 
3 | O=C1c2ccccc2S(=O)(=O)N1CCCCN1CCN(c2ncccn2)CC1 | inactive | inactive | inactive | inactive | inactive | inactive | inactive | inactive | inactive | inactive | inactive | inactive | 1.94% | -19.1% | -25.2% | inactive |  |  |  | 
4 | O=C(O)CCCc1ccccc1 | inactive | inactive | inactive | inactive | inactive | inactive | inactive | inactive | inactive | inactive | inactive | inactive | -2.94% | -2.78% | -9.45% | inactive |  |  |  | 
5 | Cc1ccc(S(=O)(=O)NC(=O)NC2CCCCCCC2)cc1 | inactive | inactive | inactive | inactive | inactive | inactive | inactive | inactive | inactive | inactive | inactive | inactive | -4.76% | 3.34% |  | inactive |  | -27.8% |  | 
6 | O=C(O)C(S)C(S)C(=O)O (stereo not given) | inactive | inactive | inactive | inactive | inactive | inactive | inactive | inactive | inactive | inactive | inactive | inactive |  |  |  | inactive |  |  |  | 
7 | O=C1c2cccc(O)c2C(=O)c2c(O)cccc21 | inactive | inactive | inactive | inactive | inactive | inactive | inactive | inactive | inactive | inactive | inactive | inactive |  |  | -4.97% |  | 11.2 µM (active) |  | 4.48% | inactive
8 | CN1CCN(C(=O)C2CCCCC2)CC1 | inactive | inactive | inactive | inactive | inactive | inactive | inactive | inactive | inactive |  | inactive | inactive | -7.62% | -7.41% | -23.1% |  |  |  |  | 
9 | C[C@H]1COc2c(C3(N)CC3)c(F)cc3c(=O)c(C(=O)O)cn1c23 | inactive | inactive | inactive | inactive | inactive | inactive | inactive | inactive | inactive | inactive | inactive | inactive | -13.2% |  | -15.1% | inactive |  |  |  | 
10 | O=C(CCBr)N1CCN(C(=O)CCBr)CC1 | inactive | inactive | inactive | inactive | inactive | inactive | inactive | inactive | inactive |  | inactive | inactive | -9.14% | -7.7% | -5.97% |  |  |  |  | 
11 | O=C(OOC(=O)c1ccccc1)c1ccccc1 | inactive | inactive | inactive | inactive | inactive | inactive | inactive | inactive | inactive | inactive | inactive | inactive | -7.59% | -7.12% | -4.84% | inactive |  |  | -0.865% | inactive
12 | CC(=O)N1C[C@H](O)C[C@H]1C(=O)O | inactive | inactive | inactive | inactive | inactive | inactive | inactive | inactive | inactive |  | inactive | inactive | -12.7% | 12.1% | -5.75% |  |  | -19.6% |  | 
13 | Cc1cc(=O)[nH]c(=S)[nH]1 | inactive | inactive | inactive | inactive | inactive | inactive | inactive | inactive | inactive |  | inactive | inactive | -11.2% | 2.62% | -26.3% | inactive |  |  | -6.87% | inactive
14 | Nc1ncnc2c1ncn2[C@@H]1O[C@H](COP(=O)(O)O)[C@@H](O)[C@H]1O | inactive | inactive | inactive | inactive | inactive | inactive | inactive | inactive | inactive |  | inactive | inactive | 4.49% | 20.2% | -13.6% | inactive |  | -19.3% |  | 
15 | O=C(O)Cn1c(C(=O)Nc2nc(-c3ccccc3Cl)cs2)cc2ccccc21 | inactive | inactive | inactive | inactive | inactive | inactive | inactive | inactive | inactive |  | inactive | inactive | -16.8% | -18.1% |  |  |  | -41.5% |  | 
16 | CCCCCCCC(=O)OCC(COC(=O)CCCCCCC)OC(=O)CCCCCCC | inactive | inactive | inactive | inactive | inactive | inactive | inactive | inactive | inactive | inactive | inactive | inactive | -10.1% | -25.3% | -9.12% |  |  |  | -0.801% | inactive
17 | COC(=O)c1cccnc1 | inactive | inactive | inactive | inactive | inactive | inactive | inactive | inactive | inactive |  | inactive | inactive | -7.13% | -4.81% | 40.1% | inactive |  | -28.2% |  | 
18 | CC(=O)Nc1ccc(OCCOCCOc2ccc(NC(C)=O)cc2)cc1 | inactive | inactive | inactive | inactive | inactive | inactive | inactive | inactive | inactive |  | inactive | inactive | -5.83% |  | -16.3% | inactive |  |  |  | 
19 | CC1CCc2cc(F)cc3c(=O)c(C(=O)O)cn1c23 (stereo not given) | inactive | inactive | inactive | inactive | inactive | inactive | inactive | inactive | inactive |  | inactive | inactive | -0.458% | -19% | -25.6% | inactive |  | -20.5% |  | 
20 | O=C(O)CNC(=O)c1ccccc1I | inactive | inactive | inactive | inactive | inactive | inactive | inactive | inactive | inactive |  | inactive | inactive | -1.24% | 4.71% | -16.1% | inactive |  | -24.5% |  | 
21 | CC[C@]12CCCN3CCc4c(n(c5ccccc45)[C@@](O)(C(=O)OC)C1)[C@@H]32 | inactive | inactive | inactive | inactive | inactive | inactive | inactive | inactive | inactive |  | inactive | inactive | -12.1% | 5.83% | -21.5% | inactive | 17.8 µM (active) |  |  | 
22 | CC1CCN(CCCC(=O)c2ccc(F)cc2)CC1 | inactive | inactive | inactive | inactive | inactive | inactive | inactive | inactive | inactive | inactive | inactive | inactive | -15.8% |  |  | inactive | 10 µM (active) |  |  | 
23 | Cc1cccc(C)c1NC(=O)CC12CCCN1CCC2 | inactive | inactive | inactive | inactive | inactive | inactive | inactive | inactive | inactive | inactive | inactive | inactive | -10.6% | -15.8% |  | inactive |  |  |  | 
24 | CCN1CC(CCN2CCOCC2)C(c2ccccc2)(c2ccccc2)C1=O (stereo not given) | inactive | inactive | inactive | inactive | inactive | inactive | inactive | inactive | inactive |  | inactive | inactive | -13.3% | -11.4% | -23.7% | inactive |  |  |  | 
25 | CC[N+](C)(CC)CCOC(=O)C1c2ccccc2Oc2ccccc21 | inactive | inactive | inactive | inactive | inactive | inactive | inactive | inactive | inactive |  | inactive | inactive | -11.7% | 10.5% | -9.49% | inactive |  | -6.39% |  | 
26 | COc1ccc(C(=O)NCc2ccc(OCCN(C)C)cc2)cc1OC | inactive | inactive | inactive | inactive | inactive | inactive | inactive | inactive | inactive | inactive | inactive | inactive | -21.3% | -4.36% |  | inactive |  |  |  | 
27 | Cc1c(NC(C)C)c(=O)n(-c2ccccc2)n1C | inactive | inactive | inactive | inactive | inactive | inactive | inactive | inactive | inactive |  | inactive | inactive | 0.947% | -9.1% | -2.3% | inactive |  |  |  | 
28 | CCCCCOC(=O)Nc1nc(=O)n([C@@H]2O[C@H](C)[C@@H](O)[C@H]2O)cc1F | inactive | inactive | inactive | inactive | inactive | inactive | inactive | inactive | inactive |  | inactive | inactive | 3.4% | -3.99% | 7.27% | inactive |  | -16.9% |  | 
29 | CC(C)NC[C@@H](O)COc1ccc(CC(N)=O)cc1 | inactive | inactive | inactive | inactive | inactive | inactive | inactive | inactive | inactive |  | inactive | inactive | -18.7% | 5.31% | -9.77% | inactive |  | 1.1% |  | 
